DENV2 CPE = inhibitors of DENV2 cytopathic effect | DENV2-infected cells, cytopathic effect rescue, plate reader | CPE inhibition, % at 9.99 µM | 350,000 tested, 1.7% active | AID 651640; in the data active = CPE inhibition above about 20%, passing the limit was not always enough; tested in BHK-21 cells
GSIS activator = primary screen for activators of insulin secretion dependent on glucose, INS-1E cells, GLuc reporter luminescence. AID 743287. activation, % at 16.6 µM. 370,000 tested, 0.61% active. INS-1E GLuc reporter insulin secretion, 2-3 h;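 active = lowest replicate activation of at least 40%, so every replicate reaches that level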
AF4-AF9 inh = MLL-AF4/AF9 protein interaction inhibition; AlphaScreen, biotin-AF4 peptide binding to FLAG-AF9; inhibition, % at 10 µM; 350,000 tested, 0.47% active; P42568;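 active = every replicate reaching a set inhibition limit, whatever the replicate mean, cut at about 25% in these data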
dFosB act = mouse delta FosB homodimer activation; purified delta FosB, TAMRA-CDK5 oligo fluorescence polarization; percent of positive-control signal above neutral wells; 340,000 tested, 0.99% active; activation, % at 25 µM;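 active = mean activation above about 17%, with every replicate also reaching it, limit read from the data, passing the limit was not always enough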
RAD52 inh = inhibitors of human RAD52 DNA annealing; P43351; recombinant RAD52 DNA annealing, FRET fluorescence; inhibition, % at 18.7 µM; 360,000 tested, 0.46% active; AID 651710;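 active = every replicate showing at least 50% inhibition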
RAD54 inh = blocks human RAD54 Holliday junction branch migration. 360,000 tested, 0.14% active. inhibition, % at 10.4 µM. Q92698. AID 602329. FAM/BHQ fluorescence;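 active = mean normalized replicate activity at least 40 and at least half of replicates scoring 40 or more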;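 note: inhibitors cause a drop in the FAM fluorescence signal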
A number is an active result. The list is not random: actives were taken first. Their share in the collection is about 3.1%.

Results for CCN(CC(=O)Nc1c(F)cccc1F)C(=O)c1ccc(COc2ccccc2)cc1 ?
DENV2 CPE: 89.0; GSIS activator: inactive; AF4-AF9 inh: inactive; dFosB act: inactive; RAD52 inh: inactive; RAD54 inh: inactive

Results for COc1ccc(NC(=O)Nc2ccc3c(c2)C(=O)N([C@H](C)CO)C[C@H](C)[C@@H](CN(C)C(=O)Cc2ccccc2)OCCCC[C@H](C)O3)cc1 ?
DENV2 CPE: 58.1; GSIS activator: inactive; AF4-AF9 inh: inactive; RAD52 inh: inactive; RAD54 inh: inactive

What do the screens show for `O=C(C[C@@H]1C[C@H]2c3cc(NC(=O)CC4CC4)ccc3O[C@H]2[C@H](CO)O1)NCCc1ccccc1`?
DENV2 CPE: inactive; GSIS activator: inactive; AF4-AF9 inh: inactive; RAD52 inh: inactive; RAD54 inh: inactive

How did O=C1C2C(c3ccccc3)CC=CC2[C@H](c2ccc3ccccc3c2)N1Cc1ccccc1 (stereo partly specified) do in these assays?
AF4-AF9 inh: inactive; dFosB act: inactive; RAD52 inh: inactive; RAD54 inh: inactive

How did S=C(NCCCN1CCOCC1)N1CCN(c2nc(-c3ccc(Cl)cc3)cs2)CC1 do in these assays?
DENV2 CPE: inconclusive; GSIS activator: inactive; AF4-AF9 inh: 33.1; dFosB act: inactive; RAD52 inh: inactive; RAD54 inh: inactive

Results for C[C@H](CO)N1C[C@H](C)[C@H](CN(C)Cc2ccccc2)OCCCC[C@H](C)Oc2ccc(NC(=O)Nc3ccccc3)cc2C1=O ?
DENV2 CPE: inactive; GSIS activator: inactive; AF4-AF9 inh: inactive; RAD52 inh: inactive; RAD54 inh: inactive

What do the screens show for `COc1ccc(/C(C)=N/Nc2nc3ccccc3n3cnnc23)cc1OC`?
DENV2 CPE: inactive; GSIS activator: 44.1; AF4-AF9 inh: inactive; RAD52 inh: inactive

How did COc1ccc(CCNC(=O)CN2C(=O)NC(Cc3c[nH]c4ccccc34)C2=O)cc1 (stereo unspecified) do in these assays?
DENV2 CPE: inactive; GSIS activator: inactive; AF4-AF9 inh: inactive; dFosB act: inactive; RAD52 inh: inactive; RAD54 inh: inactive

What do the screens show for `COc1ccc(N=Nc2c(C)[nH]c3ccccc23)cc1`?
DENV2 CPE: inactive; GSIS activator: inactive; AF4-AF9 inh: 26; dFosB act: inactive; RAD52 inh: inactive; RAD54 inh: inactive

How did O=C(N[C@H]1CC[C@@H](CCNC(=O)C2CCCC2)O[C@H]1CO)c1ccccn1 do in these assays?
DENV2 CPE: 44; GSIS activator: inactive; AF4-AF9 inh: inactive; RAD52 inh: inactive; RAD54 inh: inactive

How did COc1cc(CN2[C@@H]3CNC[C@H]2C3c2ccc(-c3ccccc3C)cc2)cc(OC)c1 (stereo partly specified) do in these assays?
DENV2 CPE: inactive; GSIS activator: inactive; AF4-AF9 inh: inactive; RAD52 inh: inactive

Results for COc1ccccc1-c1ccc2c(c1)O[C@@H](CN(C)C(=O)c1cccnc1)[C@H](C)CN([C@H](C)CO)S2(=O)=O ?
DENV2 CPE: inactive; GSIS activator: inactive; AF4-AF9 inh: inactive; RAD52 inh: inactive; RAD54 inh: inactive

What do the screens show for `COc1ccc(C#Cc2ccc([C@@H]3[C@@H](CO)N4CCCCN(S(=O)(=O)c5ccccc5)C[C@@H]34)cc2)cc1`?
DENV2 CPE: 32; AF4-AF9 inh: inactive; RAD52 inh: inactive; RAD54 inh: inactive

What do the screens show for `COc1ccc(S(=O)(=O)N(C)C[C@@H]2OCCCC[C@@H](C)Oc3ccc(NC(=O)c4ccccc4)cc3C(=O)N([C@@H](C)CO)C[C@@H]2C)cc1`?
DENV2 CPE: 29.4; GSIS activator: inactive; AF4-AF9 inh: inactive; RAD52 inh: inactive; RAD54 inh: inactive

How did CN1C(=O)c2cc(NC(=O)Nc3ccccc3F)ccc2OC[C@H]2O[C@H](CC(=O)O)CC[C@H]21 do in these assays?
DENV2 CPE: inactive; GSIS activator: inactive; RAD54 inh: inactive

What do the screens show for `N#Cc1cccc(-c2ccc(C3[C@H]4CNC[C@@H]3N4Cc3cc(F)ccc3F)cc2)c1` (stereo partly specified)?
DENV2 CPE: inactive; GSIS activator: inactive; AF4-AF9 inh: inactive; RAD52 inh: inactive

How did CCOC(=O)N/N=C/c1cc(C)n(-c2cccc3ccccc23)c1C do in these assays?
DENV2 CPE: 37; AF4-AF9 inh: inactive; dFosB act: inactive; RAD52 inh: inactive; RAD54 inh: inactive

How did C[C@H](NC(=O)[C@@H]1[C@@H](CO)[C@@H]2Cn3c(cccc3=O)[C@@H]2N1Cc1cccnc1)c1ccccc1 do in these assays?
DENV2 CPE: 41; GSIS activator: inactive; AF4-AF9 inh: inactive; RAD52 inh: inactive; RAD54 inh: inactive

How did CCN=C1S/C(=C\c2cc(Br)c(O)c(OC)c2)C(=O)N1CC do in these assays?
DENV2 CPE: inactive; GSIS activator: 53; AF4-AF9 inh: inactive; dFosB act: inactive; RAD52 inh: inactive; RAD54 inh: inactive

What do the screens show for `CO[C@@H]1CN(C)C(=O)c2ccc(NC(=O)C3CC3)cc2OC[C@H](C)N(CC2CC2)C[C@@H]1C`?
DENV2 CPE: inactive; GSIS activator: inactive; AF4-AF9 inh: inactive; RAD52 inh: inactive; RAD54 inh: inactive

What do the screens show for `C[C@@H]1CCCCO[C@H](CN(C)C(=O)Nc2ccc(C(F)(F)F)cc2)[C@H](C)CN([C@@H](C)CO)C(=O)c2cc(NC(=O)Nc3ccccc3)ccc2O1`?
DENV2 CPE: inactive; GSIS activator: inactive; AF4-AF9 inh: inactive; RAD52 inh: inactive; RAD54 inh: inactive

How did C[C@H]1CCCCO[C@@H](CN(C)C(=O)NC2CCCCC2)[C@@H](C)CN([C@@H](C)CO)C(=O)c2cc(NS(=O)(=O)c3ccccc3)ccc2O1 do in these assays?
DENV2 CPE: 30.3; GSIS activator: inactive; AF4-AF9 inh: inactive; RAD52 inh: inactive; RAD54 inh: inactive

How did C[C@@H]1CN([C@@H](C)CO)C(=O)c2cc(NC(=O)C3CCCCC3)ccc2O[C@H]1CN(C)S(=O)(=O)c1ccccc1 do in these assays?
DENV2 CPE: inactive; GSIS activator: inactive; AF4-AF9 inh: inactive; RAD52 inh: inactive; RAD54 inh: inactive

What do the screens show for `Cc1noc(C)c1S(=O)(=O)Nc1ccc2c(c1)C(=O)N([C@@H](C)CO)C[C@H](C)[C@@H](CN(C)Cc1ccc(C(=O)Nc3ccccc3N)cc1)O2`?
DENV2 CPE: inactive; GSIS activator: inactive; AF4-AF9 inh: inactive; RAD52 inh: inactive

What do the screens show for `CC(=O)NC[C@H]1[C@H](c2ccc(-c3ccccc3)cc2)[C@H](CO)N1C(=O)C1CCC1`?
DENV2 CPE: inactive; GSIS activator: inactive; AF4-AF9 inh: inactive; RAD52 inh: inactive; RAD54 inh: inactive

What do the screens show for `CC(C)(C)NC(=O)C(C1CC1)n1c(-c2ccccc2)nc2ccccc21` (stereo unspecified)?
DENV2 CPE: inactive; GSIS activator: inactive; RAD52 inh: inactive

How did C/C=C/c1cnc2c(c1)C(=O)N([C@@H](C)CO)C[C@H](C)[C@H](CN(C)Cc1ccccc1)O2 do in these assays?
DENV2 CPE: inactive; GSIS activator: inactive; AF4-AF9 inh: inactive; RAD52 inh: inactive; RAD54 inh: inactive

What do the screens show for `O=C(c1ccccc1)N1CC[C@@H]2[C@@H](CO)Nc3ccc(-c4ccccc4F)cc3[C@@H]21`?
DENV2 CPE: 33.1; GSIS activator: inactive; AF4-AF9 inh: inactive; RAD52 inh: inactive; RAD54 inh: inactive
